This is part of a sample that, as a whole, favours compounds with a hit. Of some 83,000 tested, about 20% had one in any assay.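 Single-concentration screen, 48 h exposure, 96-well plates. Endpoint: percent growth. Below 10 = active.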 A number with no mark means an inactive call. Calls of active or inactive are those of the source.
test system: T-47D breast; experiment: NCI-60 one-dose screen, 48 h (100 = growth as untreated, 0 = no growth, -100 = all killed); details: 10 µM unless noted
Procedure: Growth inhibition of the T-47D human tumor cell line is measured as a screen for anti-cancer activity. Cells are grown in 96 well plates and exposed to the test compound for 48 hours. Compounds are tested at a single concentration, which is 10^-5 M for most compounds. The reported endpoint is percent growth (GI% or GIPRCNT), where numbers from 0 - 100% represent growth inhibition, and numbers from -100% - 0 represent cell death. For example, a value of 40 represents 60% growth inhibition. A value of 0 means no net growth occurred over the course of the experiment. A value of -40 indicates 40% of cells at the beginning of the experiment died by the end of the experiment. A value of -100 means all cells are dead at the end of the experiment.
NCI-60 Human Tumor Cell Lines Screen was performed using the standard one-dose NCI protocol, which is described in more detail at https://dtp.cancer.gov/discovery_development/nci-60/default.htm.
Compounds with GIPRCNT values below 10 were considered active. Activity score was based on GIPRCNT using the following formula: […]
Score is 0 for GIPRCNT values of 100 or above, 50 for GIPRCNT values of 0, and 100 for GIPRCNT values of -100.

Compound | growth
CCCCCCCCCCCC[n+]1ccc2ccccc2c1 | 5.61% (active)
Clc1ccc(Cc2nc3ccccc3s2)cc1 | 79.6%
COc1c(C)c2c(c(O)c1C/C=C(\C)CCC(=O)O)C(=O)OC2 | 44.7%
Cc1ccc(/C=C2\CNC/C(=C\c3ccc(C)cc3)C2=O)cc1 | 14%
CC[n+]1ccc(Nc2ccc(NC(=O)c3ccc(Nc4cc[n+](CC)c5ccc([N+](=O)[O-])cc45)cc3)cc2)cc1 | 46.3%
CCC(C)C(N)C(=O)NC(CC(N)=O)C(=O)NC(CC(C)C)C(=O)NC(CCCCN)C(=O)NC(C)C(=O)NC(CC(C)C)C(=O)NC(C)C(=O)NC(C)C(=O)NC(CC(C)C)C(=O)NC(C)C(=O)NC(CCCCN)C(=O)NC(CCCCN)C(=O)NC(C(=O)NC(CC(C)C)C(N)=O)C(C)CC (stereo not given) | 93.9%
COC(=O)[C@]1(C)CCC[C@]2(C)c3ccc(C(C)C)cc3C(=O)[C@@H](Br)[C@@H]12 | 53.1%
Nc1cc(-c2ccccc2)ccc1O | 88.3%
O=C1/C(=C/c2ccccn2)CCc2ccccc21 | 84.9%
S=C(SSC(=S)N1CCOCC1)N1CCOCC1 | 79.8%
COc1cc(/C=C/c2ccnc3ccccc23)cc(OC)c1OC | 41.1%
CCCCCCCCCCCCN1C(C)=CS/C1=C\C=C\c1scc(C)[n+]1CCCCCCCCCCCC | 13.8%
O=C1C=CC(=O)N1c1ccccc1 | 99.8%
COC(=O)Nc1nc2ccc(C3(c4ccc(F)cc4)OCCO3)cc2[nH]1 | 47.1%
Cc1ccc2cccc(OC(=O)Nc3cccc(C(F)(F)F)c3)c2n1 | 47.1%
CCSc1nc2ccccc2o1 | 106%
O=C1C=CC(O)=CC1=P(c1ccccc1)(c1ccccc1)c1ccccc1 | 96.3%
Cc1cc2cccnc2c2ncccc12 | 2.22% (active)
CN(C)c1ccc(C(C#N)(c2ccccc2)c2ccc(N(C)C)cc2)cc1 | 41.8%
O=C1C=CC(=O)N1C1CCCCCCCCCCC1 | 56.9%

Compound | growth
CCOc1ccc(Nc2nc3c(s2)C(=O)c2ccccc2C3=O)cc1 | 59%
c1ccc(-c2cccc(-c3ccccn3)n2)nc1 | 38.1%
COc1cc(/C=C2\SC(=S)N(/C=C/c3nc4ccccc4[nH]c3=O)C2=O)cc(OC)c1OC | 52.6%
COc1ccc2nc3cc([N+](=O)[O-])ccc3c(NNc3ccccc3)c2c1 | 77.9%
N#CC(I)CS(=O)(=O)c1ccccc1 (stereo not given) | 44.6%
C[C@@]1(CO)[C@H](O)CC[C@@]2(C)[C@H]1CC[C@H]1C[C@@H]3C[C@@]12CC[C@@]3(O)COC(=O)CN | 61.8%
Nc1ccc(-c2ccc(N)c(S(=O)(=O)O)c2)cc1S(=O)(=O)O | 106%
COc1cc2c(c(OC)c1OC)-c1ccc(NCc3ccccc3)c(=O)cc1[C@@H](NC(C)=O)CC2 | 59.4%
O=C1Nc2ccc(Br)cc2C1=O | 96.2%
CC(C)(C)c1ccc(CCO)cc1 | 106%
O=[n+]1c2ccccc2n([O-])c2cc(Cl)ccc21 | 46.8%
NC(=S)Nc1ccc2c(c1)Cc1ccccc1-2 | 81.9%
O=C(Cc1ccccc1)C(F)(F)F | 95.4%
CCN(CC)CCNC(Cc1ccccc1)c1ccc(OCc2ccccc2)cc1 (stereo not given) | 68.5%
O=C(c1ccccc1)C(Br)C(Br)c1ccccc1 (stereo not given) | 31%
Cc1ccccc1N=C(N)Nc1ccccc1C (tested in a mixture with another compound) | 76.6%
CC(C)N=C(N)/N=C(\N)Nc1ccc2ccc3ccccc3c2c1 | -67.8% (active)
Nc1cccc2cccc([N+](=O)[O-])c12 | 113%
CC1(C)CCCC2=C1C(=O)N(SC(Cl)(Cl)Cl)C2=O | 66.9%
COc1ccc(NC(=O)/C(=C/N2C(=O)/C(=C/c3ccc(OC)c(OC)c3)NC2=S)C(C)=O)cc1 | 19.1%
